Experimental data reported in ChEMBL document CHEMBL3988442, “University of Dundee, Small-Polar-MMV Screening Library” (2021).

Biological target: T1, Aspartate--tRNA(Asp/Asn) ligase (Mycobacterium tuberculosis (strain ATCC 25618 / H37Rv)) (UniProt P9WFW3)
T1 sequence (whole entry): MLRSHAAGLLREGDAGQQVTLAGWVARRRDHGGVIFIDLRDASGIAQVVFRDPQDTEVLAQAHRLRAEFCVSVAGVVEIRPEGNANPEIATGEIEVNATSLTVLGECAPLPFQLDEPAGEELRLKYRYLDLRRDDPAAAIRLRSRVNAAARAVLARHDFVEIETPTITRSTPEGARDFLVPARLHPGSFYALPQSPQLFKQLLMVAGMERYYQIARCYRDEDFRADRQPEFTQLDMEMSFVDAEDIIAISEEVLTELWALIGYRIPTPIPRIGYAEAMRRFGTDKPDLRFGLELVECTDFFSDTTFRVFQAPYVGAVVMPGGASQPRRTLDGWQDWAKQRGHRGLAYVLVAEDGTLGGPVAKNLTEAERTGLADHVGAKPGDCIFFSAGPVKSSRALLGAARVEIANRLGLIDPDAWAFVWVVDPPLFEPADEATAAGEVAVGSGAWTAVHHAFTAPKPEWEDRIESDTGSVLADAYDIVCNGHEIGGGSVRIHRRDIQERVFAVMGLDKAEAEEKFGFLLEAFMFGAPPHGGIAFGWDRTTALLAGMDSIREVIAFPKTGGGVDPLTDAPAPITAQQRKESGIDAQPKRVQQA
Experiment: Assay for Asp RNA synthetase-1 from Mycobacterium tuberculosis
Format: functional
Parameters: scale not given: in the data most compounds retested in dose-response had high values
Conditions: 30 µM

SMILES	Percent Effect [%]
Cn1cc(-c2cnc(N3CCOCC3)nc2)cc1C(=O)N1CCOCC1	-3.52
Cc1nc(C2CCCN(C(=O)Cn3ccccc3=O)C2)no1 (stereo not given)	-1.54
CCn1cnnc1C1CCN(C(=O)c2cnc3ccccc3n2)CC1	-1.17
Cc1nn(C)c(C)c1CC(=O)N1CCC(Nc2cccnn2)CC1	-1.68
CC(C)n1ccnc1C1CCN(C(=O)c2cc[nH]n2)CC1	-0.496
NCC(=O)N1CCCC(c2cncc(Nc3ncccn3)n2)C1 (stereo not given)	1.44
CCc1nccn1C1CCCN(C(=O)Cc2cn3ccccc3n2)C1 (stereo not given)	0.0146
CN(Cc1cnn(C)c1)C(=O)Cn1c(CS(C)(=O)=O)nc2ccccc21	-0.869
COC(=O)CC(c1cnn(C)c1)c1oc(C)cc(=O)c1O (stereo not given)	-0.166
Cc1nn(C)c(C)c1C1CCCN1C(=O)c1cc[nH]n1 (stereo not given)	-5.05
O=S1(=O)C[C@@H]2[C@H](C1)N(Cc1ncc[nH]1)CCN2CC1CC1	0.123
O=C(c1ccco1)N1CC[C@H]2[C@H]1CCN2CC1CCOCC1	1.99
CCc1nccn1C1CCCN(C(=O)CCCNc2ncccn2)C1 (stereo not given)	-4.79
CCn1cc(CN2CCCN(C(=O)C3=NN(C)C(=O)CC3)CC2)cn1	0.98
CCc1nc(CN(CC(N)=O)C(C)C)cs1	0.799
CC(C)(N)C(=O)N1CCCC1c1cncc(Oc2ccc(F)cc2)n1 (stereo not given)	-3.75
Cc1csc(CNC(=O)Nc2cc(C(F)(F)F)c[nH]c2=O)n1	-5.12
CN(C)C(=O)CC1CC2(CCN(C(=O)N(C)C)CC2)Oc2ccccc21 (stereo not given)	1
COc1cccc(CN(C)C(=O)CN2CC(n3nc(C)cc3C)C2)c1	1.62
COc1c(CNCc2ccnc(N3CCCC3)c2)c(C)nn1C	2.34

SMILES	Percent Effect [%]
COc1ccc(C2=C(C)C(N3CCc4ccccc4C3)=NS2(=O)=O)cc1	2.67
CC(NC(=O)NCC1(c2ccc(F)cc2)CCC1)c1nncn1C (stereo not given)	2.25
O=C(NCc1cc[nH]n1)NCC(c1ccc(F)cc1)N1CCOCC1 (stereo not given)	-0.433
NC(=O)N1CC[C@H](O)[C@@H]1Cc1cccnc1	1.51
Cc1csc(N2CCN(C(=O)Cc3ccc(C)s3)CC2)n1	-4.4
Cc1nn(C)c(C)c1C1CCCN1Cc1cccc(C(=O)N(C)C)c1 (stereo not given)	-0.742
Cc1occc1C(=O)Nc1ccnc(OC2CCOC2)c1 (stereo not given)	-6.74
O=C1CCCN1Cc1nnc2n1CCN(Cc1ccoc1)CC2	1.71
O=C(c1cccnc1)N1CCc2ncnc(C3CCOC3)c2CC1 (stereo not given)	-5.37
COCCNS(=O)(=O)c1cccc2c1CN(C(=O)c1ccccc1)CC2	-2.79
Cn1cc(CC2CCN(C(=O)NCCc3cccc(O)c3)C2)cn1 (stereo not given)	-5.03
CN1CCN(c2cc(CCNC(=O)C3CCC3)nc(C3CC3)n2)CC1	-3.83
CSCC(=O)N1CCCN(c2ccccc2C)CC1	0.55
CN(C)S(=O)(=O)N1C[C@H](Oc2cccnc2)[C@H]2OCCC[C@H]21	2.32
CN(CCCOc1ccc(F)cc1)Cc1nc2c(cnn2C)c(=O)[nH]1	-4.83
COc1cccc(CN2CCC(c3nccn3C(C)C)CC2)c1	1.9
CCc1cc(C(=O)N2CCCC2c2nc(C)c(F)c(O)n2)on1 (stereo not given)	2.22
CC(C)c1nn(C)c(N2CCOCC2)c1CNCCS(C)(=O)=O	-2.08
COc1ccc(S(N)(=O)=O)cc1C(=O)N(C)Cc1cc(C)on1	-2.1
CN1N=C(C(=O)N2CCCC(CCc3c(F)cccc3F)C2)CCC1=O (stereo not given)	-2.6
